Laboratory results taken from the supplement of paper PMC11219838.
A number with no mark means an inactive call.

system: Meloidogyne hapla J2; assay: proportion of mobile M. hapla J2 relative to DMSO control (fraction of DMSO control); higher = more viable, less nematicidal, active = 0.7 or less; details: 60 µM; 5 days; temperature: 20 °C
Procedure, shortened: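 Sealed 96-well plates, each well holding around 25 M. hapla J2 in distilled water with compound pinned to 60 µM final (0.6% v/v DMSO), were shaken at 200 rpm for 5 days at 20 °C. Then 2 µL of 1 M NaOH was added to each well. Microscope-scored mobility was normalised to the mean of DMSO-only wells from the same plate. Eight such wells were on each plate, and the two biological replicates were averaged.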

| SMILES | proportion of mobile M. hapla J2 |
| --- | --- |
| CC(C)(C)NC(=O)CSc1nnc(-c2ccc(C(C)(C)C)cc2)o1 | 1.02 |
| CC(C)C(=O)Nc1ccccc1-c1nc(-c2ccccc2)no1 | 0.957 |
| Cc1ccc(-c2noc(C3CCCCC3)n2)cc1 | 1.05 |
| Clc1cccc(OCc2nc(-c3cccs3)no2)c1 | 0.942 |
| COc1nc(C)ccc1-c1noc(-c2ccc(Cl)cc2)n1 | 0.832 |
| O=C(CSc1nnc(-c2ccccc2)o1)Nc1ccccc1C(F)(F)F | 0.918 |
| Clc1ccc(CSc2nnc(-c3ccccc3Cl)o2)cc1 | 0.888 |
| CC1CCN(C(=O)CSc2nnc(-c3cccc(Cl)c3)o2)CC1 | 1.02 |
| O=C(CSc1nnc(-c2ccc(Cl)cc2)o1)c1ccccc1 | 0.772 |
| O=C(CSc1nnc(-c2ccc(Cl)cc2)o1)Nc1nccs1 | 0.917 |
| O=C(CSc1nnc(-c2cccnc2)o1)c1ccc2ccccc2c1 | 0.74 |
| CCOc1cc(-c2nc(-c3cc4ccccc4nc3OC)no2)cc(OCC)c1OCC | 1.04 |
| Cc1cccc(-c2noc(-c3cccc(Cl)c3)n2)c1 | 1 |
| Cc1cc(OCc2nc(-c3ccccc3)no2)ccc1Br | 0.932 |
| Cc1cccc(-c2noc(-c3ccc(Br)cc3)n2)c1 | 1.04 |
| Cc1cnnn1-c1ccc(-c2nc(-c3ccc(Cl)cc3)no2)cc1 | 0.963 |
| Cc1ccc(C)c(OCc2nc(-c3ccccc3Cl)no2)c1 | 0.854 |
| Clc1ccc(OCc2nc(-c3ccccn3)no2)c(Br)c1 | 1.04 |
| Nc1nc(CSc2nnc(-c3ccccc3)o2)cs1 | 0.752 |
| O=C(CSc1nnc(-c2ccc(Cl)cc2)o1)NC1CCCCC1 | 0.918 |

| SMILES | proportion of mobile M. hapla J2 |
| --- | --- |
| CCN(CC)C(=O)CSc1nnc(-c2ccc(Cl)cc2Cl)o1 | 1.03 |
| COc1ccc(Cl)cc1-c1noc(COc2ccccc2)n1 | 0.953 |
| Cc1ccc(-c2noc(-c3cccc(C)c3)n2)cc1 | 0.947 |
| CCc1nnc(NC(=O)CSc2nnc(-c3cccc(C)c3)o2)s1 | 0.815 |
| Cc1cc(OCc2nc(-c3ccccn3)no2)ccc1Br | 0.937 |
| COc1cccc(-c2noc(COc3ccc(C)c(C)c3)n2)c1 | 1.06 |
| Cn1c(SCc2nc(-c3cccs3)no2)nnc1-c1ccco1 | 0.932 |
| Fc1ccc(-c2nc(-c3ccc(Br)cc3)no2)cc1 | 0.848 |
| O=C(CSc1nnc(-c2ccco2)o1)Nc1ccc(Br)cn1 | 0.756 |
| Cc1ccc(C)c(-c2nc(-c3ccc(Cl)cc3)no2)c1 | 0.93 |
| O=C(c1ccccc1-c1nc(-c2ccccc2Cl)no1)N1CCCC1 | 0.947 |
| Cc1ccc(-c2nnc(SCc3c(C)cc(C)cc3C)o2)cc1 | 0.926 |
| Brc1ccc(-c2noc(COc3ccccc3)n2)cc1 | 0.602 (active) |
| Cc1ccc(C(=O)Nc2ccccc2-c2nc(-c3cccnc3)no2)cc1C | 0.962 |
| CNC(=O)c1ccccc1-c1nc(-c2ccc(F)cc2)no1 | 0.987 |
| Cc1cc(OC(C)c2nc(-c3ccccn3)no2)ccc1Cl (centres undefined) | 1.03 |
| Cc1ccc(-c2nc(-c3ccccc3Br)no2)cc1 | 0.962 |
| Brc1ccc(-c2nnc(-c3cccs3)o2)o1 | 1.07 |
| Cc1cc(OCc2nc(-c3cccnc3)no2)c(C)c(C)c1Br | 0.934 |
